Measured values reported in PubChem BioAssay (NCI).
About 79,000 compounds went through this panel and 15% of them were active in at least one assay; those are over-represented in the sample as a whole. Values without a mark were called inactive. Active and inactive are the calls of the source. Rule as the data show it: active = growth inhibition above about 70%; inactive = the rest.

Assay: NCI Yeast Anticancer Drug Screen. Data for the mlh1 rad18 strain (AID 175)
Conditions: S. cerevisiae mlh1 rad18 strain growth inhibition; at 50.0 µM; stronger effect = higher value
How it was run: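 Steps: expose repair-defective yeast to compound; measure growth; express inhibition against vehicle-treated controls.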

Row | Structure (SMILES) | growth inhibition
1 | Clc1ccc(OCC(Cn2ccnc2)c2ccc(Cl)cc2)cc1 (centres undefined) | 99.2% (active)
2 | CC(C)C(CC(C)(C)C)OC(=O)Nc1cccc2ccccc12 (centres undefined) | 58.1%
3 | CC(=O)OC[C@@]1(C)[C@@H]2CC[C@]3(C)[C@H](C(=O)C=C4[C@@H]5CC(C)(C)CC[C@]5(C(=O)O)CC[C@]43C)[C@@]2(C)CC[C@@H]1OC(C)=O | 95.6% (active)
4 | CCOC(=O)C[n+]1c(C)sc2ccccc21 | 19.2%
5 | O=[N+]([O-])c1ccc(/C=N/O)s1 | 99.3% (active)
6 | C=C(C)COc1ccccc1C(OCC)OCC | 78.5% (active)
7 | CCCCCCCCCCCCCC1OC(=O)C(C)=C1C(=O)O (centres undefined) | 61.9%
8 | CC(C)C(Sc1nc(-c2ccccc2)c(-c2ccccc2)[nH]1)c1n[nH]c(=S)n1-c1ccccc1 (centres undefined) | 95.9% (active)
9 | Cc1ccc(-c2c(C#N)c(S)n(NS(=O)(=O)c3ccccc3)c(=O)c2C#N)cc1 | 75.6% (active)
10 | O=C(c1ccccc1)c1ccc2c(c1Cl)C(=O)c1ccccc1C2=O | 65.2%
11 | COc1cccc(C2c3cc4c(cc3OC(O)C2C)OCO4)c1O (centres undefined) | 58%
12 | CCC[N+]1=C(/C=C/c2ccc3cccnc3c2O)C(C)(C)c2ccccc21 | 97.8% (active)
13 | O=C(/C=C/c1ccccc1Cl)c1ccc(F)cc1 | 29.6%
14 | CCN(CC)C(=S)N=Nc1c(O)[nH]c2ccccc12 | 92% (active)
15 | C[CH2][Sn]([CH2]C)([O]C(=O)c1ccccc1OC)[O][Sn]([CH2]C)([CH2]C)[O]C(=O)c1ccccc1OC | 72.8% (active)
16 | CCCCCCCCCCCCCCCC[N+](C)(C)C(C)c1ccc(OC)cc1 (centres undefined) | 91.8% (active)
17 | S=C(NCCc1ccccc1)N/N=C/c1ccc(Cl)cc1 | 80.9% (active)
18 | Cc1cc(Nc2ccc(O)c(CN3CCN(Cc4cc(Nc5cc(C)nc(N)n5)ccc4O)CC3)c2)nc(N)n1 | 97.5% (active)
19 | CC1C[N+](C)(C)C(C)C(=O)C1(c1ccccc1)c1ccccc1 (centres undefined) | 19.1%
20 | O=C1C(Cl)=C(Cl)C(=O)C2CC=CCC12 (centres undefined) | 99.5% (active)

Row | Structure (SMILES) | growth inhibition
21 | C/C(=N/O)c1ccc2c(c1)C(C)c1ccccc1-2 (centres undefined) | 75% (active)
22 | c1ccc(N/N=C2/CCCC3/C(=N\Nc4ccccc4)CCCC23)cc1 (centres undefined) | 96.1% (active)
23 | CCCC(C)C/C(C)=C\C(C)(C)C1CC(=O)N(CC)C1=O (centres undefined) | 60.9%
24 | COC(C(=O)C1=C2Oc3c4c(cc(O)c3C(=O)C2C2=C(CCCC2)C1=O)OC(C)(C)C=C4)C(C)CCC=C(C)C (centres undefined) | 80.2% (active)
25 | Cc1cc(Br)c(NC(=O)CBr)cc1C | 81.5% (active)
26 | Cc1ccc(S(=O)(=O)OCCCCOS(=O)(=O)c2ccc(C)cc2)cc1 | 15.1%
27 | Cc1ccc([N+](=O)[O-])c2c(NCCCN(C)C)c3ccccc3nc12 | 97% (active)
28 | CCOC(=O)c1c(N2CCCC2)nsc1Nc1ccc(F)cc1 | 93.5% (active)
29 | CC(=O)[C@H]1CC[C@H]2[C@@H]3CC[C@H]4C[C@@H](N5CCOCC5)CC[C@]4(C)[C@H]3CC[C@]12C | 74.8% (active)
30 | CC(C)CCCC(C)C1CCC2C3CCC4=CC(O)CCC4(C)C3CCC12C (centres undefined) | 93.5% (active)
31 | Nc1ccccc1SC(/C=C/NNC1=NC(c2ccccc2)C(c2ccccc2)=NN1)c1ccccc1 (centres undefined) | 91.8% (active)
32 | CCOC(=O)C1=C(c2ccccc2)OC(N)=C(C#N)C1c1ccc(C)cc1 (centres undefined) | 85.9% (active)
33 | COC1CC(OC(=O)c2ccccc2)C2OC(c3ccccc3)OCC2O1 (centres undefined) | 6.15%
34 | O=C(/N=C1\N=Nc2nc(C(C(=O)c3cccs3)c3nc4n(c3O)/C(=N/C(=O)Nc3ccc(Cl)cc3)N=N4)c(O)n21)Nc1ccc(Cl)cc1 (centres undefined) | 49.3%
35 | C=CCNC(=S)N/N=C(\CCC)c1ccccn1 | 47.9%
36 | O=C(c1cc2c(C(F)(F)F)onc2c2ccccc12)C(F)(F)F | 36.4%
37 | O=C1C=CC(=O)C2C1Cc1ccccc1C2c1ccccc1 (centres undefined) | 98.5% (active)
38 | CC1SC2(C(=O)Nc3ccc([N+](=O)[O-])cc32)N(c2ccc(Cl)cc2)C1=O (centres undefined) | 93.5% (active)
39 | CC(=O)OCCn1c2nc(=O)[nH]c(=O)c-2nc2cc(C)c(C)cc21 | 47.5%
